Hits are enriched below; roughly 2.3% of the tested compounds scored in any of these assays.
TRPV1 ag = HTS Assay for Compounds that Act as Agonists of the Vanilloid Receptor 1. Transient receptor potential cation channel subfamily V member 1 (Homo sapiens), Q8NER1. TRPV1-expressing cells, Fluo-8 calcium influx, agonist mode. activation, % at 8.33 µM. 0.19% of 320,000 active; in the data active = activation above about 80%; inconclusive = between about 30% and that limit; also: 0% is about no effect
Target sequence (Q8NER1 whole entry, looked up): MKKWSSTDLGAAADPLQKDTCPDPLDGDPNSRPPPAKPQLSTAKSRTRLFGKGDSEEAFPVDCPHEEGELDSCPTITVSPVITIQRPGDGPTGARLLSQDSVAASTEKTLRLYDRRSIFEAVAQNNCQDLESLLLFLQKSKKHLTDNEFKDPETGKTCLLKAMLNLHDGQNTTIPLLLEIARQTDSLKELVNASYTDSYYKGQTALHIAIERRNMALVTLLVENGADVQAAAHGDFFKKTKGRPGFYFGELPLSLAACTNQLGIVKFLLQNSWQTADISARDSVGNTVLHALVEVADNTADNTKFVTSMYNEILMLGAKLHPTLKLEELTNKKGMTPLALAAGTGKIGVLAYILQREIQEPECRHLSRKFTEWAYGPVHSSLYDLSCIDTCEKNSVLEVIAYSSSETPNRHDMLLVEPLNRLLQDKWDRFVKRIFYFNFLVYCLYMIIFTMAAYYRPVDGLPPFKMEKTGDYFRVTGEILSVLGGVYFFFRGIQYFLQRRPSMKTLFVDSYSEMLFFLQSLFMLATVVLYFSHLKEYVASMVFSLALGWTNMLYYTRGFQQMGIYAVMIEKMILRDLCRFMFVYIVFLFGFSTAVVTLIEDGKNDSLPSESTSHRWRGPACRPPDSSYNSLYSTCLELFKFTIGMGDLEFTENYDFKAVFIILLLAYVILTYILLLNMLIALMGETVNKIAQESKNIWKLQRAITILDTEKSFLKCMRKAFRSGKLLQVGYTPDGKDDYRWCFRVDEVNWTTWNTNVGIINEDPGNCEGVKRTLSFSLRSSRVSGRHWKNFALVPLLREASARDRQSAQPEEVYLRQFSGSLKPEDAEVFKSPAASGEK
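Cells expressing TRPV1 were dye-loaded with Fluo-8 and read kinetically: 10 s baseline, 3 min after compound (agonist portion), then 2 min after EC20 capsaicin (allosteric enhancer portion). Calcium-bound dye fluorescence at 480/520 nm.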
ELG1 repair inh = qHTS screen for small molecules that inhibit ELG1-dependent DNA repair in human embryonic kidney (HEK293T) cells expressing luciferase-tagged ELG1. Potency, µM (top dose mostly 46.1 µM), for inactives: at the highest dose activity change, negative = inhibition, most hits filed as inhibitors. HEK293T ELG1-luciferase reporter, luminescence, 16 h; DNA damage induced by 5-fluorouridine. 2.3% of 330,000 active; also: potency is read from the fitted curve at half-maximal effect; % is scaled to controls: 0 for no effect and ±100 for the full control effect; nearly all actives have a fitted effect of over 55% in size
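HEK293T cells expressing luciferase-tagged ELG1 (2,000/well) received 5-Fluorouridine plus compound or DMSO for 16 hr at 37 °C. Luciferase was read by ONE-Glo luminescence after 30 min at room temperature.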
Giardia killer = Small Molecules that selectively kill Giardia lamblia: qHTS; Giardia lamblia trophozoite viability; activity change, % at 7.66 µM, hits read low; 0.15% of 340,000 active; AID 540267, 2011; in the data active = activity change below about -80%; inconclusive = between about -30% and that limit;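 also: parasites exposed to compound for two days anaerobically before the ATP read; % is scaled to controls: 0 for no effect and ±100 for the full control effect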
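Each well holds 100 Giardia trophozoites and compound. After two days (48 hrs) at 37 deg C in anaerobic conditions, ATP is quantified by luminescence.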
FUS suppressor = qHTS for Suppressors of FUS Proteinopathy: Primary screen using FUS-linked yeast assay; Potency, µM (top dose mostly 76.6 µM), usual class: activators; S. cerevisiae FUS-expressing, growth rescue, OD600, 24 h; 0.24% of 390,000 active;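 also: potency is read from the fitted curve at half-maximal effect; plate controls were DMSO vehicle for no effect and reference control for full effect; nearly all actives have a fitted effect of over 55% in size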
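Galactose (2%) drives FUS expression in yeast precultured in raffinose; seeding density OD 0.005. Test compounds incubated 24hr at 30C and 99% humidity before absorbance at 600 nm was measured.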
TRPV1 potentiator = HTS Assay for Compounds that Act as Potentiators of the Vanilloid Receptor 1; TRPV1-expressing cells, Fluo-8 calcium influx, capsaicin EC20 potentiation; 0.02% of 320,000 active; potentiation, % at 8.33 µM; AID 540277, 2011; in the data active = potentiation above about 80%; inconclusive = between about 30% and that limit; also: 0% is about no effect
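Fluo-8 calcium influx in TRPV1-expressing cells, kinetic read (ex 480/em 520 nm). Compound added and read 3 min for agonist activity, followed by capsaicin at EC20 final and 2 min further read for enhancement.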
* hit, by the source's call. Unless noted, calls follow the shape of the dose curve; as a rule, active = well fitted curve in the direction sought with a large enough effect; inconclusive = small, poorly fitted or top-dose-only effect, or another doubt; inactive = no such curve, though single readings can be large; an effect the other way counts as inactive or inconclusive.

What do the screens show for `COc1ccc(Br)c2c1-c1nc(NC(=O)c3ccc(F)cc3)sc1C2`?
FUS suppressor: inactive

Results for CCOC(=O)c1c(C)[nH]c(C)c1S(=O)(=O)NCC(=O)N(C)c1ccc(C)c(C)c1 ?
FUS suppressor: inactive

Results for COc1ccc(/C=N/Nc2nc(Nc3ccccc3)nc(N3CCCCC3)n2)cc1OC ?
TRPV1 ag: -1; ELG1 repair inh: 5.8µM*; Giardia killer: 14; FUS suppressor: inconclusive; TRPV1 potentiator: -14

Results for COCCN(C(=O)COC(=O)/C=C/c1ccc2ccccc2n1)c1c(N)n(Cc2ccccc2)c(=O)[nH]c1=O ?
TRPV1 ag: 3; ELG1 repair inh: 12µM*; Giardia killer: -4; TRPV1 potentiator: 9

How did COc1ccc(C(=O)Nc2ccc(N3CCN(C(=O)c4cccs4)CC3)cc2)cc1Br do in these assays?
TRPV1 ag: -1; ELG1 repair inh: 13µM*; Giardia killer: 11; FUS suppressor: inactive; TRPV1 potentiator: 26

Results for CC(=O)Nc1cc(-c2ccccc2N(C)C)cn2c(-c3cccc(C(F)(F)F)c3)cnc12 ?
FUS suppressor: 32µM*

Results for Cc1cccc(Nc2nc(N3CCOCC3)nc(N3CCOCC3)n2)c1 ?
TRPV1 ag: 5; ELG1 repair inh: 7.3µM*; Giardia killer: -5; FUS suppressor: inactive; TRPV1 potentiator: 1

How did O=C(Cn1cc(C(=O)c2cccs2)c2ccccc21)Nc1ccc(Br)cc1 do in these assays?
FUS suppressor: inactive

How did S=C(NCCSCc1c(Cl)cccc1Cl)Nc1ccccc1 do in these assays?
TRPV1 ag: inconclusive; ELG1 repair inh: -25%; Giardia killer: -12; FUS suppressor: inactive; TRPV1 potentiator: -1

What do the screens show for `COc1ccc(-c2cc(C(F)(F)F)n3nc(C(=O)N(C)Cc4ccccc4)cc3n2)cc1OC`?
TRPV1 ag: 3; ELG1 repair inh: 21µM*; Giardia killer: 16; FUS suppressor: inactive; TRPV1 potentiator: 13

How did O=[N+]([O-])c1ccc(N2CCN(CCOc3nonc3-c3ccccc3)CC2)c(Cl)c1 do in these assays?
TRPV1 ag: -2; ELG1 repair inh: -7%; Giardia killer: 5; FUS suppressor: inactive; TRPV1 potentiator: 1

Results for S=c1[nH]cnc2scc(-c3ccc(Cl)cc3)c12 ?
TRPV1 ag: -1; ELG1 repair inh: 16µM*; Giardia killer: 12; FUS suppressor: inactive; TRPV1 potentiator: -23

What do the screens show for `O=C(NC1CCCCC1)c1cnn2c1NC(=C1CC1)C=C2C(F)F`?
Giardia killer: 7

How did COc1cccc(NC(=O)CSc2nc3ccccc3c(=O)n2C)c1 do in these assays?
TRPV1 ag: 14; ELG1 repair inh: 9.2µM*; Giardia killer: -20; FUS suppressor: inactive; TRPV1 potentiator: 7

How did Cc1ccc(NC(=O)CSc2nc3ccccc3nc2Cc2ccccc2)c(C)c1 do in these assays?
FUS suppressor: inactive

How did COc1cc(-n2c(N)c(C(=O)NCc3ccco3)c3nc4ccccc4nc32)cc(OC)c1OC do in these assays?
TRPV1 ag: 1; ELG1 repair inh: -8%; Giardia killer: 4; FUS suppressor: inactive; TRPV1 potentiator: -3

Screening results as filed in PubChem BioAssay.
